# Only some compounds are listed: those with a hit (about 7.4% of all), similar ones and a draw of the others.
# hNpr1 antagonist = human Npr1 receptor antagonism | Potency, µM (doses to about 46.3 µM), inactives show at the top dose activity change, negative = inhibition, usual class: inhibitors | 76,000 compounds, 1.6% hits | HEK293 hNpr1 GloSensor cGMP, ANP-stimulated luminescence | P16066; calls by dose curve; further: nearly all actives have a fitted effect of over 60% in size
#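 Compound pre-incubated 30 min at room temperature on GloSensor-loaded HEK293 cells stably carrying hNpr1 and the pGS-40F cGMP biosensor. Stimulation uses hNppA at 0.1 nM final; luminescence is taken at baseline and 20 min post-agonist.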
# NIH3T3 tox = cytotoxic compounds in NIH 3T3 cells. NIH 3T3 viability, CellTiter-Glo ATP luminescence, 48-72 h. Potency, µM (series often up to 96.7 µM), for the others: at the highest dose activity change, negative = cytotoxicity, usual class: inhibitors. 94,000 compounds, 4.3% hits. AID 1345082; further: nearly all actives have a fitted effect of over 55% in size
#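 ATP-dependent luminescence (CellTiter-Glo) served as the viability signal for NIH 3T3 cells treated with compound for 48 or 72 hr at 37 °C.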
# SNCA expr inh = SNCA gene expression inhibition | HEK-293 SNCA-luciferase knock-in, luminescence, 24 h | Potency, µM (titrated, usually from 57.2 µM), inactives show at the top dose activity change, negative = inhibition, most hits filed as inhibitors | 140,000 compounds, 0.17% hits | AID 1671194;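 further: plate controls were DMSO cells for no effect and cell-free wells for full effect; nearly all actives have a fitted effect of over 45% in size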
# HEK cytotox = cytotoxic compounds in HEK 293 cells. HEK 293 viability, ATP luminescence (CellTiter-Glo), 48-72 h. 94,000 compounds, 6.6% hits. Potency, µM (top dose mostly 115 µM), for inactives: at the highest dose activity change, negative = cytotoxicity, usual class: inhibitors. AID 1345083; further: nearly all actives have a fitted effect of over 60% in size
#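 ATP-coupled CellTiter-Glo luminescence served as viability read-out, recorded 10 min after reagent addition at room temperature. HEK 293 cells, 250 cells/well, had been incubated with pintool-transferred compound for 48 or 72 hr at 37 degree Celsius.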
# Luciferase inh = inhibitors of firefly (Photinus pyralis) luciferase; Potency, µM (top dose mostly 115 µM), most hits filed as inhibitors; 76,000 compounds, 2.5% hits; purified P. pyralis luciferase, luminescence, biochemical; AID 1347043; P08659; further: nearly all actives have a fitted effect of over 65% in size
# Target sequence (P08659 whole entry, looked up): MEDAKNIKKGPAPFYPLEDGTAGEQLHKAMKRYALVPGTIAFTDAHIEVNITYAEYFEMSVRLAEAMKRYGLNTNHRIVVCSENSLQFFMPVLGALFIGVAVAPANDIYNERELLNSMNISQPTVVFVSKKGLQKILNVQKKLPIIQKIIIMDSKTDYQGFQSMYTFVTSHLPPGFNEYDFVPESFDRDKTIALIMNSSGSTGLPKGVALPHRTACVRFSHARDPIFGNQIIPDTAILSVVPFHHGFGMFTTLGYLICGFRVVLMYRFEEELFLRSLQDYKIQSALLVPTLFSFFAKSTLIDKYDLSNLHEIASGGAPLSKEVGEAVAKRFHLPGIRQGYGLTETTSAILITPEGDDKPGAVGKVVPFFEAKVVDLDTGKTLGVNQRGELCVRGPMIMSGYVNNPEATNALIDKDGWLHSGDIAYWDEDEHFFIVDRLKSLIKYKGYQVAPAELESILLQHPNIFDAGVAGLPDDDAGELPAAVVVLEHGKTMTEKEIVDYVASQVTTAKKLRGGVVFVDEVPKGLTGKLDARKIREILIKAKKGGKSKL
#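 Purified 10nM P. pyralis luciferase with 10uM D-luciferin and 10uM ATP in 50mM Tris acetate pH 7.5, 10mM Mg acetate, 0.01% Tween-20, 0.05% BSA. qHTS titration; luminescence read by CCD imager.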
# HEK293 viab = reduces viability of HEK-293 SNCA reporter cells. HEK-293-SNCA-luc viability, GF-AFC fluorescence, 24 h. Potency, µM (highest dose often 57.1 µM), inactives show at the highest dose activity change, negative = cytotoxicity, usual class: cytotoxic. 150,000 compounds, 0.12% hits;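 further: 0% = DMSO-treated cells and -100% = medium-only wells without cells; nearly all actives have a fitted effect of over 30% in size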
#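 Cytotoxicity counterscreen: after 24 h compound treatment of genome-edited SNCA-luciferase HEK-293 cells, live-cell protease substrate GF-AFC read by fluorescence after 30 min; activity scaled between DMSO (0%) and medium-only (-100%), curves Hill-fitted.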
# * hit, by the source's call; i = inactive; ? = inconclusive; . = no result shown; ! = not confirmed by another sample; [ ] = another dose, or the depositor's remark. Unless noted, the call rests on the fitted dose curve; in most records, active means well fitted curve in the direction sought with a large enough effect; inconclusive means small, poorly fitted or top-dose-only effect, or another doubt; inactive means no such curve, though single readings can be large; an effect the other way counts as inactive or inconclusive. Unless noted, on the % scale 0 is the no-effect control and ±100 the full control effect; potency means the concentration at half of the fitted maximal effect.
SMILES,hNpr1 antagonist,NIH3T3 tox,SNCA expr inh,HEK cytotox,Luciferase inh,HEK293 viab
CC(C)C[C@H](NC(=O)[C@H](Cc1ccccc1)NC(=O)c1cnccn1)B(O)O,.,.,0.0482µM*,.,.,?
O=C(NCCCN1CCCC1=O)c1ccc(-c2ccc(N3CCSCC3)nc2)cc1,?,?,38.5%,?,39.8µM*,?
COc1ccc(-c2ccccc2C(=O)N2CCC(NC(=O)Cc3cccc(Cl)c3)CC2)nn1,.,-8.3%,.,i,.,.
CC(C)[C@H](NC(=O)Cn1nc2c(cc1=O)CCCCC2)C(=O)O,5.0%,i,124.8%,4.0%,22.4µM*,1.2%
Cc1ccc(CC(=O)N2CCC(c3n[nH]c(=O)n3-c3ccccc3)CC2)cc1,0.0%,35.5µM*,-2.1%,-6.6%,i,-5.6%
Cc1cc2nc3n(c(=O)c2n1CC(=O)NC1CCC(C)CC1)CCCCC3 (stereo unspecified),-6.0%,?,-10.1%,1.0%,i,-9.5%
O=C(C1CCCN1[S+](=O)([O-])c1cccs1)N1CCC(c2nc3ccncc3[nH]2)C1 (stereo unspecified),.,-3.6%,23.0%,i,.,8.7%
Cc1ccc2c(n1)N(C)[C@H](CO)CCN(Cc1ccccc1F)C2,-1.7%[70.6 µM],-31.3%[174 µM],5.8%[87.6 µM],-14.8%[172 µM],i,2.9%[87.6 µM]
CO[C@H]1CN(C2CCN(S(=O)(=O)N(C)C)CC2)[C@H]1c1ccncc1,.,-16.7%,-8.2%,-2.2%,.,1.1%
COCCN1CCCCCC(O)c2cc(C(=O)N(C)Cc3cccnc3)ccc21 (stereo unspecified),3.9%,?,-23.9%,?,i,-0.3%
COc1ccc(CN2CCN(c3ccnc(C)n3)CC2CCO)c(C)c1C (stereo unspecified),4.3%,-13.2%,-9.0%,?,i,-10.0%
CC(=O)Nc1cccc(-c2nc(-c3c(C)noc3C)cc3c2cc(-c2ccccc2)n3C)c1,-30.4%[70.6 µM],11.2µM*,-1.3%[87.6 µM],?,i,-24.2%[87.6 µM]
O=C(N[C@@H]1CCC[C@@H]1C(=O)N1CCN(c2cccc(Cl)c2)CC1)c1ccncc1,-0.8%,?,1.5%,?,i,1.3%
CCOc1ccccc1NC(=O)N1CCC(N2CC(OCC3CC3)C23CCOCC3)CC1 (stereo unspecified),.,-12.4%,-3.6%,-6.0%,.,2.1%
COCCNC(=O)CC(c1ccc(Cl)cc1)c1c[nH]c2ccc([N+](=O)[O-])cc12 (stereo unspecified),?,?,5.3%,39.8µM*,i,-2.6%
Cc1cc(C(=O)NC2CCN(c3ccnc4ccnn34)CC2)ccc1Cl,.,?,10.9%,?,.,-14.5%
O[C@H]1CN[C@H](c2nc(-c3ccc(OC(F)(F)F)cc3)no2)C1,-17.9%[70.6 µM],-25.8%[174 µM],112.8%[87.6 µM],?,31.6µM*,8.8%[87.6 µM]
CN(C)Cc1cccc(-c2cc3c(ccn3Cc3ccncc3)c(N3CCOCC3)n2)c1,-11.2%[70.6 µM],39.8µM*,-5.0%[87.6 µM],89.1µM*,i,-16.1%[87.6 µM]
Cc1noc(C)c1[S+](=O)([O-])N1CCCC1C(=O)N1CCC(N2CCOCC2=O)CC1 (stereo unspecified),.,-7.3%,-7.3%,i,.,-7.3%
O=C(c1ccc(Cl)nc1)N1CCC2(CC1)CCN(Cc1cccs1)c1ccccc1O2,?,?,?,25.1µM*,i,?
CCN(CC)C(=O)CCc1c(C)nn(-c2cccc(C)c2)c1Oc1ccc(F)cc1F,-26.7%,35.5µM*,-13.8%,25.1µM*,i,1.1%
O=C(NC1CCN(c2ccc3nnc(C4CC4)n3n2)C1)c1ccc(F)cc1 (stereo unspecified),.,-21.8%,.,-0.8%,.,.
O=C(c1cn(CCC2CCCCN2Cc2cccnc2)nn1)N1CCOCC1 (stereo unspecified),.,-14.2%,-7.5%,-4.0%,.,3.2%
O=C(NCCc1ccccc1F)c1ccc2oc(-c3cccnc3)nc2c1,.,?,0.4%,-19.6%,.,4.2%
COc1ccccc1C(=O)NC1CCCc2c1[nH]c1ccccc21 (stereo unspecified),4.0%,-26.8%,0.0%,?,i,-12.6%
SMILES,hNpr1 antagonist,NIH3T3 tox,SNCA expr inh,HEK cytotox,Luciferase inh,HEK293 viab
Cc1cc(CN2CCC3(C2)C(=O)N(Cc2ccccc2)c2ccccc23)no1 (stereo unspecified),10.5%,?,-7.8%,50.1µM*,i,-14.4%
CC(=O)N1CCCC(COc2ccccc2C(=O)N2CCC(C)CC2)C1 (stereo unspecified),.,-23.7%,28.2%,-15.4%,.,-12.2%
COCCN[C@@H]1C[C@@H]2c3[nH]c4ccccc4c3C[C@@H](C(=O)OC)N2[C@H](c2ccc(C(C)C)cc2)C1,?,28.2µM*,-3.0%,?,i,2.4%
CNC(=O)c1cc2cc(-c3c(C)noc3C)nc(-c3ccccc3OC)c2o1,0.8%[70.6 µM],?,32.4%[87.6 µM],?,i,-1.3%[87.6 µM]
CC(C)C[C@@H]1N[C@H](C(=O)N2CCN(c3ncccn3)CC2)Cc2c[nH]c3cccc1c23,-1.0%[70.6 µM],?,-2.3%[87.6 µM],79.4µM*,i,-13.0%[87.6 µM]
O=C1NC2(CCN(CC3CCCCC3)CC2)COc2ccccc21,3.6%[70.6 µM],79.4µM*,0.6%[87.6 µM],35.5µM*,i,-5.9%[87.6 µM]
Cc1ccc(OCc2nc(C3CN(C(=O)C4(c5ccccc5)CC4)C3)no2)cc1,1.3%,?,4.8%,?,i,-0.7%
O=C(c1nc2sccn2c1-c1ccncc1)N1CCOCC1,.,i,-9.5%,-2.2%,.,8.6%
COc1ccc(N2CCN(C(=O)CCc3conc3-c3ccc(F)cc3)CC2)cc1,-24.8%,-28.1%,6.1%,?,i,4.1%
Cn1cc(CC(=O)N2CCCc3ncc(C(=O)N4CCCC[C@@H]4Cc4ccccc4)cc32)c2ccccc21,-29.5%,?,?,39.8µM*,i,?
Cc1cc(C)c(CNC(=O)c2cc(-c3ccccc3C)cc3c2OCCN3C)c(=O)[nH]1,-30.0%[70.6 µM],44.7µM*,?,89.1µM*,i,3.7%[87.6 µM]
O=C(c1ccc(C2CCCNC2)cc1)N1CCC(Oc2cccc(F)c2)CC1 (stereo unspecified),-13.8%,39.8µM*,2.1%,28.2µM*,i,?
Cc1ccc(C2Cn3nnc(C(=O)N4CCN(C(=O)c5ccccc5F)CC4)c3CO2)cc1 (stereo unspecified),?,-21.4%,-6.5%,?,i,9.7%
CCCc1nnc(C[C@@H]2C[C@@H](C(C)C)[C@H](CN3CCN(C(C)=O)CC3)C=C2C)o1,-6.5%[70.6 µM],-11.6%[174 µM],-12.5%[87.6 µM],100µM*,i,-15.2%[87.6 µM]
Cc1cnc(CCNC(=O)CCc2nc3ccccc3s2)n1C1CC1,.,-14.2%,18.6%,4.4%,.,-7.1%
Cc1ccc(CN2CCCC(c3nn(-c4ccc(Cl)cc4)c(=O)[nH]3)C2)cc1 (stereo unspecified),-26.0%,?,1.0%,35.5µM*,i,10.8%

# Screens deposited in PubChem by National Center for Advancing Translational Sciences (NCATS).
